In paper PMC7862700, “An all-to-all approach to the identification of sequence-specific readers for epigenetic DNA modifications on cytosine”:

Columns and labels:
Assay in all cases: DAPPL (digital affinity profiling via proximity ligation, sequencing); 10 mM Tris-HCl pH 7.5, 50 mM NaCl, 1 mM DTT, 4% glycerol, room temperature, 30 min; GST-TFs on glutathione beads, 16-mer random dsDNA library, 0.1% formaldehyde crosslink after washing; high values mean tight binding
[1] = target: T1, FEV (Homo sapiens, UniProt Q99581 1-238); settings: protein: recombinant; tags: N-terminal GST; dsDNA, one strand shown
T1 sequence: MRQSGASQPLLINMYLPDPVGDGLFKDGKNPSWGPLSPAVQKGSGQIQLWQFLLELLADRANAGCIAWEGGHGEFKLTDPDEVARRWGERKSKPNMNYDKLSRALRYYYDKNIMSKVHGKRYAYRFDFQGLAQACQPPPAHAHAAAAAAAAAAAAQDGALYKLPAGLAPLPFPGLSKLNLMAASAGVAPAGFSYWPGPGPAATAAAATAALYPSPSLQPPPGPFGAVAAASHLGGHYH
Procedure, shortened: (§1)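 Human transcription factors carrying a GST fusion were produced in yeast, bound to glutathione beads, tagged with DNA barcodes and pooled together with a tag-only sample. Each pool was held with 200 nmole of a random double-stranded 16-mer DNA library in Tris/NaCl/DTT/glycerol buffer for 30 min at room temperature, then washed, crosslinked in 0.1% formaldehyde, proximity-ligated with BsaI/T4 ligase (1 h, 37 °C), PCR-amplified and sequenced on an Illumina NextSeq500. Binding signal is the read frequency of each hexamer for a given factor divided by its frequency in the tag-only sample.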

[2] = target: ETV5 (Homo sapiens, UniProt P41161 1-510); settings: protein: recombinant; tags: N-terminal GST; dsDNA, one strand shown
Procedure, shortened: as §1

[3] = target: HSF1 (Homo sapiens, UniProt Q00613 1-529); settings: protein: recombinant; tags: N-terminal GST; chain copies: 3; dsDNA, one strand shown
Procedure, shortened: as §1

[4] = target: T2, SPIC (Homo sapiens, UniProt Q8N5J4 1-248); settings: protein: recombinant; tags: N-terminal GST; dsDNA, one strand shown
T2 sequence: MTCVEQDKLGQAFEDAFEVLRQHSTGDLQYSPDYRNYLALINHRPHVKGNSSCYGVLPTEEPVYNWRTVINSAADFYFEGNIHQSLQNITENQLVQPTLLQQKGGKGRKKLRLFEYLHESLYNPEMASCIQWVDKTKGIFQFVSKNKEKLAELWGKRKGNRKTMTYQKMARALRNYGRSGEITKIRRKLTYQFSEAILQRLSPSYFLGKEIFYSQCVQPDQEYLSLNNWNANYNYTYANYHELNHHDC
Procedure, shortened: as §1

[5] = target: ELF4 (Homo sapiens, UniProt Q99607 1-663); settings: protein: recombinant; tags: N-terminal GST; dsDNA, one strand shown
Procedure, shortened: as §1

[6] = target: T3, ELK4 (Homo sapiens, UniProt P28324-2 1-405); settings: protein: recombinant; tags: N-terminal GST; dsDNA, one strand shown
T3 sequence: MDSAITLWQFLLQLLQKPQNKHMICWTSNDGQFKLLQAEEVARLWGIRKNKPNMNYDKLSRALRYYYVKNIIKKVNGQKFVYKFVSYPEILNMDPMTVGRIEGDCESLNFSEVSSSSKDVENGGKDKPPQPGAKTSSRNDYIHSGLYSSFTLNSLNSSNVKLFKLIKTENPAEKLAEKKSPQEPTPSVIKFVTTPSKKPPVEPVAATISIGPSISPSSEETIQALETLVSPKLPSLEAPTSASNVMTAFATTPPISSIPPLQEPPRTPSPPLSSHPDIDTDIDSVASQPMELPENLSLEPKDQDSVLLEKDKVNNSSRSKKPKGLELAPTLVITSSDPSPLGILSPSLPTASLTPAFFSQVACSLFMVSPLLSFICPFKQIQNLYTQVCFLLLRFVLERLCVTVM
Procedure, shortened: as §1

[7] = target: T4, ETV2 (Homo sapiens, UniProt O00321 1-342); settings: protein: recombinant; tags: N-terminal GST; dsDNA, one strand shown
T4 sequence: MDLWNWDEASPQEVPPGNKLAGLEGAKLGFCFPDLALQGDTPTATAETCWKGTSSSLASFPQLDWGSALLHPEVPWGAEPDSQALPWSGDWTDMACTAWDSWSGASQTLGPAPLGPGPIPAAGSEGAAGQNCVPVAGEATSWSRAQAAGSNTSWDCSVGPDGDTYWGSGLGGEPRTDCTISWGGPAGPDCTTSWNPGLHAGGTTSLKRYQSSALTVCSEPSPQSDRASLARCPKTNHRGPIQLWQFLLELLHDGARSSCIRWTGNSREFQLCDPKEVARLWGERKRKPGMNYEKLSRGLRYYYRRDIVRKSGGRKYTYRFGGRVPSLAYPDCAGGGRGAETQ
Procedure, shortened: as §1

[8] = target: T5, ELF3 (Homo sapiens, UniProt P78545 1-371); settings: protein: recombinant; tags: N-terminal GST; dsDNA, one strand shown
T5 sequence: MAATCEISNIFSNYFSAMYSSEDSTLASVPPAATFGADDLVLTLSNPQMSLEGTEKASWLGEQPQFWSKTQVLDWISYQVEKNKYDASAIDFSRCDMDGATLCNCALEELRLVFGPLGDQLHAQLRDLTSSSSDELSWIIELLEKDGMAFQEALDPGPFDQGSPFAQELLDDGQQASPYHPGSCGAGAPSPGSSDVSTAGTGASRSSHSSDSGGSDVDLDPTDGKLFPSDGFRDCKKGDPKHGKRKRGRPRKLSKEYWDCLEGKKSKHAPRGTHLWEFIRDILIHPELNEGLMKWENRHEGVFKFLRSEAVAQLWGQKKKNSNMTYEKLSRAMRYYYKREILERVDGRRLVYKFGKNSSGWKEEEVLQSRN
Procedure, shortened: as §1

[9] = target: CRX (Homo sapiens, UniProt O43186 1-299); settings: protein: recombinant; tags: N-terminal GST; dsDNA, one strand shown
Procedure, shortened: as §1

[10] = target: ETV1 (Homo sapiens, UniProt P50549 1-477); settings: protein: recombinant; tags: N-terminal GST; dsDNA, one strand shown
Procedure, shortened: as §1

[11] = target: T6, ERF (Homo sapiens, UniProt P50548 1-548); settings: protein: recombinant; tags: N-terminal GST; dsDNA, one strand shown
T6 sequence: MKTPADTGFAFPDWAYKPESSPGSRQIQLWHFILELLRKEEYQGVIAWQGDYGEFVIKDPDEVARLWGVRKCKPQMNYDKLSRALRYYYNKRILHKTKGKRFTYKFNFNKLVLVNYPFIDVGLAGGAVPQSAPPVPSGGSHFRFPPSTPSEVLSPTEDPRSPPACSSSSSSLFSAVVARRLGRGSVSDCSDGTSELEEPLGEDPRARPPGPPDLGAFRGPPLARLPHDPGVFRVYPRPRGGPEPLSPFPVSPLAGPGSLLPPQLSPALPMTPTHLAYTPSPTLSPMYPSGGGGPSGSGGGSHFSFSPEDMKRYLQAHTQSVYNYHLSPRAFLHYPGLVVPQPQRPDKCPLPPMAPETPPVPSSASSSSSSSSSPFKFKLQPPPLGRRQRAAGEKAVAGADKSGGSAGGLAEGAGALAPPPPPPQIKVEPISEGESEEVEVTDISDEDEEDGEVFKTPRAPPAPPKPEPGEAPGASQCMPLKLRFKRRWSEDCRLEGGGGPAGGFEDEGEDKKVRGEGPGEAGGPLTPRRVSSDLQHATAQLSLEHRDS
Procedure, shortened: as §1

[12] = target: T7, ETV3L (Homo sapiens, UniProt Q6ZN32 1-361); settings: protein: recombinant; tags: N-terminal GST; dsDNA, one strand shown
T7 sequence: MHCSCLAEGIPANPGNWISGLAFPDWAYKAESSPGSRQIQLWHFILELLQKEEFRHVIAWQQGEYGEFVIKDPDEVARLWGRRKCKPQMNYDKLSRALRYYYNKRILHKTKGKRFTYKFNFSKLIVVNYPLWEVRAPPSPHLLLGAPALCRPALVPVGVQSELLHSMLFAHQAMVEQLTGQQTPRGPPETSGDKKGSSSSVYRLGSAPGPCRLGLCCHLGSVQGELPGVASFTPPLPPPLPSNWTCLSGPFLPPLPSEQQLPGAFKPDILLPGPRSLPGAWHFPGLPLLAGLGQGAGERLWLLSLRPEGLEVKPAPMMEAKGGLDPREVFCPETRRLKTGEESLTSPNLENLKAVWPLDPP
Procedure, shortened: as §1

[13] = target: T8, ETS2 (Homo sapiens, UniProt P15036 1-469); settings: protein: recombinant; tags: N-terminal GST; dsDNA, one strand shown
T8 sequence: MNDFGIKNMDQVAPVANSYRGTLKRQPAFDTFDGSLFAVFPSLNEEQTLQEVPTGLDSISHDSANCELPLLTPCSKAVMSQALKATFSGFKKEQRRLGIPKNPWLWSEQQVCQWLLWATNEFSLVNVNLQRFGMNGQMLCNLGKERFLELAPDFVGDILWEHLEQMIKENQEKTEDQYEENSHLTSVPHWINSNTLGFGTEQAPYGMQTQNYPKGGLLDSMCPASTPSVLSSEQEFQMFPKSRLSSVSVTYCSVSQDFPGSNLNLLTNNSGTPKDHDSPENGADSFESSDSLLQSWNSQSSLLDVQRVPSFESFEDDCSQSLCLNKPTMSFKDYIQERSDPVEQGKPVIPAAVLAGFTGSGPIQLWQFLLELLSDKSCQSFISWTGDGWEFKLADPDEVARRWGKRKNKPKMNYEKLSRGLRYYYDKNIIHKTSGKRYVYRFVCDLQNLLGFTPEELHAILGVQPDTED
Procedure, shortened: as §1

[14] = target: T9, SPDEF (Homo sapiens, UniProt O95238 1-335); settings: protein: recombinant; tags: N-terminal GST; dsDNA, one strand shown
T9 sequence: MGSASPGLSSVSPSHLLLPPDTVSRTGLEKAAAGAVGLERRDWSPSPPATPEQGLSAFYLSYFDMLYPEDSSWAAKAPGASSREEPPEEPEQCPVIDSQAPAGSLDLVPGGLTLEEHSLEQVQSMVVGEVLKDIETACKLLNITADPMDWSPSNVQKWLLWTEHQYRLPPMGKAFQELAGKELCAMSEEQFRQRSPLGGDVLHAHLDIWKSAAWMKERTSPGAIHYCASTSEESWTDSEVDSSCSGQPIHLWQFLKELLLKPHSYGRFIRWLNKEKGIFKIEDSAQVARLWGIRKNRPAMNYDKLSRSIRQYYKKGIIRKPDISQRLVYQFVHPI
Procedure, shortened: as §1

[15] = target: T10, ETV7 (Homo sapiens, UniProt Q9Y603 1-341); settings: protein: recombinant; tags: N-terminal GST; dsDNA, one strand shown
T10 sequence: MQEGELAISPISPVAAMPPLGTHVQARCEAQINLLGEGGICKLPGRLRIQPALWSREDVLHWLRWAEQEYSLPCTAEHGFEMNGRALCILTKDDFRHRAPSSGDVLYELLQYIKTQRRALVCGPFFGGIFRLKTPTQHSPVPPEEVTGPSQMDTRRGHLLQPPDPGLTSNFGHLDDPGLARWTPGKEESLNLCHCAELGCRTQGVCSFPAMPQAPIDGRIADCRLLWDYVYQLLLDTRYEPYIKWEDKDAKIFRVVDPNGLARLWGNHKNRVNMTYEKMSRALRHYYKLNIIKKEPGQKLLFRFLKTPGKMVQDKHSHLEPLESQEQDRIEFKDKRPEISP
Procedure, shortened: as §1

[16] = target: T11, ELF5 (Homo sapiens, UniProt Q9UKW6-2 1-255); settings: protein: recombinant; tags: N-terminal GST; dsDNA, one strand shown
T11 sequence: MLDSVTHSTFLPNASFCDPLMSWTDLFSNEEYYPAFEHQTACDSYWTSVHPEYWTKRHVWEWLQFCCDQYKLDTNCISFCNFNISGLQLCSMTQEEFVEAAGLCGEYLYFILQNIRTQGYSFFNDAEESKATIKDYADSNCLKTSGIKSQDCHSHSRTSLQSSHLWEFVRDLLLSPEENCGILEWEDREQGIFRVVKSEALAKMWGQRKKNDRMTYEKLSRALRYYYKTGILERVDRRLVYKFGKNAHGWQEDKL
Procedure, shortened: as §1

[17] = target: T12, ETV3 (Homo sapiens, UniProt P41162-2 1-143); settings: protein: recombinant; tags: N-terminal GST; dsDNA, one strand shown
T12 sequence: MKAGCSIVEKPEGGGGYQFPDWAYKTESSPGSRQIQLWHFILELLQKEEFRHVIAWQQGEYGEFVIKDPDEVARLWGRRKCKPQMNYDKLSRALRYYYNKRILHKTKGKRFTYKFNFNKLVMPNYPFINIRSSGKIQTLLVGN
Procedure, shortened: as §1

[18] = target: ETV6 (Homo sapiens, UniProt P41212 1-452); settings: protein: recombinant; tags: N-terminal GST; dsDNA, one strand shown
Procedure, shortened: as §1

Chain of ETV6 (P41212 whole entry): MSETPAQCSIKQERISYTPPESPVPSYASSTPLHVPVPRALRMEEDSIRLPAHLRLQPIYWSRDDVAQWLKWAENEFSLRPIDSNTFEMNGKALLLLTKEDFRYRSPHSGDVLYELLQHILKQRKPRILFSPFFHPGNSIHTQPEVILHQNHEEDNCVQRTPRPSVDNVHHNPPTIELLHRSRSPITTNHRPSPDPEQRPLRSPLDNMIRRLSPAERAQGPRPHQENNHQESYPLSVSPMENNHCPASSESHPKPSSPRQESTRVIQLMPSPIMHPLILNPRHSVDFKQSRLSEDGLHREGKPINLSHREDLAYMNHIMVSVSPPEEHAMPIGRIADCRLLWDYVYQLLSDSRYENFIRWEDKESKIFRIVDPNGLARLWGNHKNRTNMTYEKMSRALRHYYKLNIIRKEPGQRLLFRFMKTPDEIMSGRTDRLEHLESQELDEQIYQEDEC
Chain of ELF4 (Q99607 whole entry): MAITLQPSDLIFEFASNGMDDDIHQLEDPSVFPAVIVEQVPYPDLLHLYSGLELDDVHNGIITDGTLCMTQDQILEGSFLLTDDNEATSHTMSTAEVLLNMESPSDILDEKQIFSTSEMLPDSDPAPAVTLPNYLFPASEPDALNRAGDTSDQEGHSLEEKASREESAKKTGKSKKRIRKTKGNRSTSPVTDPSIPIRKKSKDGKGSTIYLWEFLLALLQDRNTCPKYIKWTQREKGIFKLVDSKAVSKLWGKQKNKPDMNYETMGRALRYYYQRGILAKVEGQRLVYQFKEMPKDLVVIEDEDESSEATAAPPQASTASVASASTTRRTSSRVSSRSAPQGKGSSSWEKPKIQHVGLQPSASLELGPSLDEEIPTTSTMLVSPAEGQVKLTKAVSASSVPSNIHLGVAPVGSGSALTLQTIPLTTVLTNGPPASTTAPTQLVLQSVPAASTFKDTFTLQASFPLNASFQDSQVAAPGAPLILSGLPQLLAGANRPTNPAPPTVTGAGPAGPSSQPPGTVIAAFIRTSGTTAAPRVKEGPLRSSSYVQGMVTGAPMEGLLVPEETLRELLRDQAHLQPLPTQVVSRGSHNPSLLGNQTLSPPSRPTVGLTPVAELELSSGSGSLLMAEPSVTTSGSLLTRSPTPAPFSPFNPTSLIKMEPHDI
Chain of HSF1 (Q00613 whole entry): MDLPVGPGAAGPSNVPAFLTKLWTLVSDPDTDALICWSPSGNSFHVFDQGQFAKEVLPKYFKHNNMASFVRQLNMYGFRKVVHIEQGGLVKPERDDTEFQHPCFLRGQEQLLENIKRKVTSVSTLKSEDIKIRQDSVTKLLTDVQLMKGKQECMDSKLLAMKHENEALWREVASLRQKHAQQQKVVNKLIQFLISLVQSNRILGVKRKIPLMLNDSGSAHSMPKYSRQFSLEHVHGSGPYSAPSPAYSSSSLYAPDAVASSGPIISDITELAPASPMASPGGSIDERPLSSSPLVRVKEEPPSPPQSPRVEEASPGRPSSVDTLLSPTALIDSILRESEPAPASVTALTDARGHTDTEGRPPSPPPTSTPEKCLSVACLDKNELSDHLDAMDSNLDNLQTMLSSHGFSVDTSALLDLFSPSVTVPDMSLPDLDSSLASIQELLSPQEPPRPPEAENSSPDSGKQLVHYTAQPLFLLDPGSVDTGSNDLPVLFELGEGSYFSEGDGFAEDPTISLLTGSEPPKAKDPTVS
Chain of CRX (O43186 whole entry): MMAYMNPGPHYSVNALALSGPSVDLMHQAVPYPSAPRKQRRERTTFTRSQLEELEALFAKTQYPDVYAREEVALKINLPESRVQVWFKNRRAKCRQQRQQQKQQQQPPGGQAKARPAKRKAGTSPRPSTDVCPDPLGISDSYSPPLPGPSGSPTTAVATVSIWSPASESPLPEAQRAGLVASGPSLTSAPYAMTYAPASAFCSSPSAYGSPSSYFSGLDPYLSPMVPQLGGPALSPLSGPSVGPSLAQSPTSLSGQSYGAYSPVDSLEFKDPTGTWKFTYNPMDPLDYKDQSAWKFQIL
Chain of ETV1 (P50549 whole entry): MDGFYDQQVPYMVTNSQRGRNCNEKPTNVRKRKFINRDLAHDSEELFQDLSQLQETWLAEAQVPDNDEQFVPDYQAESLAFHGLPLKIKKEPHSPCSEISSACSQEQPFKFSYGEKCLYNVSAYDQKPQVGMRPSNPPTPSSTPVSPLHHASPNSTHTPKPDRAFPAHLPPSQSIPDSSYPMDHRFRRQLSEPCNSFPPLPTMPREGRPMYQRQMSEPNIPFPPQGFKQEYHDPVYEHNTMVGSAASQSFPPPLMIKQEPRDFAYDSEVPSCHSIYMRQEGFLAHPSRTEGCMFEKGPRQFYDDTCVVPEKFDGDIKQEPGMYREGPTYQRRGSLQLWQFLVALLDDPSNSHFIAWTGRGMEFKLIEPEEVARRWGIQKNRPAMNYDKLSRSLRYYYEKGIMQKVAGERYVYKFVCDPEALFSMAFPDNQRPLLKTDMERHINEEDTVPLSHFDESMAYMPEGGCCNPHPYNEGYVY
Chain of ETV5 (P41161 whole entry): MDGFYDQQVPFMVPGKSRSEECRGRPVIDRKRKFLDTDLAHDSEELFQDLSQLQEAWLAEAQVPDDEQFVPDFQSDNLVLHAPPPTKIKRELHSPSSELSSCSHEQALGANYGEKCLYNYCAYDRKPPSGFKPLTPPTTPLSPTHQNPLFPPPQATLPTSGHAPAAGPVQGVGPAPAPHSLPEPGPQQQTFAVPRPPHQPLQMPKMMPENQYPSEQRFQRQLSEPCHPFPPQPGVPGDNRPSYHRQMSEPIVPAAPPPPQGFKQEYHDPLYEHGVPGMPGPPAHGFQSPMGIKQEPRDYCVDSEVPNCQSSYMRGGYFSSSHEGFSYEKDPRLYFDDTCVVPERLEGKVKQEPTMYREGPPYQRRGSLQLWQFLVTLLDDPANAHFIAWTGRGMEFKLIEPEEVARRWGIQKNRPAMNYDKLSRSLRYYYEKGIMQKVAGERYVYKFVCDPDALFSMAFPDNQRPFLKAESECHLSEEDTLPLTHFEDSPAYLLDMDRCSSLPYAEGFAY

CTAGAT was tested, and the binding signal [1] was 1.13 fold enrichment (6-mer frequency, TF over GST control), the binding signal [2] was 1.19 fold enrichment (6-mer frequency, TF over GST control) and the binding signal [3] was 2.7 fold enrichment (6-mer frequency, TF over GST control). For the same sequence, the binding signal [4] was 1.16 fold enrichment (6-mer frequency, TF over GST control), the binding signal [5] was 1.16 fold enrichment (6-mer frequency, TF over GST control) and the binding signal [6] was 1.17 fold enrichment (6-mer frequency, TF over GST control). For the same sequence, the binding signal [7] was 1.17 fold enrichment (6-mer frequency, TF over GST control), the binding signal [8] was 1.15 fold enrichment (6-mer frequency, TF over GST control) and the binding signal [9] was 1.83 fold enrichment (6-mer frequency, TF over GST control). For the same sequence, the binding signal [10] was 1.17 fold enrichment (6-mer frequency, TF over GST control), the binding signal [11] was 1.24 fold enrichment (6-mer frequency, TF over GST control) and the binding signal [12] was 1.34 fold enrichment (6-mer frequency, TF over GST control). The binding signal [13] was 1.2 fold enrichment (6-mer frequency, TF over GST control), the binding signal [14] was 1.26 fold enrichment (6-mer frequency, TF over GST control) and the binding signal [15] was 1.2 fold enrichment (6-mer frequency, TF over GST control). For the same sequence, the binding signal [16] was 1.11 fold enrichment (6-mer frequency, TF over GST control), the binding signal [17] was 1.19 fold enrichment (6-mer frequency, TF over GST control) and the binding signal [18] was 1.05 fold enrichment (6-mer frequency, TF over GST control).
